Where a structure was tested more than once in an assay, its records may differ in their call. The source made the active and inactive calls. How the source made its calls: active means hit-call score of the fitted dose curve at least 0.9, where 1 is the maximum; inactive means score below 0.9.
Assay: ATG_NFI_CIS: Attagene CIS-FACTORIAL HepG2 Assay for human Nuclear Factor I (NFI) (AID 2282989)
Details: HepG2 cis-regulatory reporter, NFI response element transcription; actives raise or lower the signal
Procedure: ATG_CIS is a cell-based, multiplexed-readout assay that uses HepG2, a human liver cell line, with measurements taken at 24 hours after chemical dosing in a 24-well plate.ATG_NFI_CIS is one of 52 assay component(s) measured or calculated from the ATG_CIS assay. It is designed to make measurements of mRNA induction, a form of inducible reporter, as detected with fluorescence intensity signals by Reverse transcription polymerase chain reaction (RT-PCR) and Capillary electrophoresis technology.Data from the assay component ATG_NFI_CIS was analyzed into 1 assay endpoint. This assay endpoint, ATG_NFI_CIS, was analyzed with bidirectional fitting relative to DMSO as the negative control and baseline of activity. Using a type of inducible reporter, measures of mRNA for gain or loss-of-signal activity can be used to understand the reporter gene at the transcription factor-level as they relate to the gene NFIA. Furthermore, this assay endpoint can be referred to as a primary readout, because this assay has produced multiple assay endpoints where this one serves a reporter gene function. To generalize the intended target to other relatable targets, this assay endpoint is annotated to the dna binding intended target family, where the subfamily is nuclear factor I.
Human liver HepG2 cells are transiently transfected with multiple reporter transcription units (MRTUs) in 6-well plates using FuGene 6 reagent (Roche; 3 ml FuGene/1 mg DNA). The MRTU constructs are regulated by a cis-regulating element (promoter). […] A major difference between the CIS and TRANS system is that in CIS activities of endogenous TFs are measured, whereas the TRANS assay evaluates changes in activities of exogenous, chimeric NR-Gal4 proteins. […] At the end of 24 hour incubation, total RNA was isolated using TriZol reagent (Invitrogen). The isolated RNA is then reverse-transcribed using oligo(dT) primer and Mo-MLV reverse transcriptase (Invitrogen) with DNAse I (Ambion) treatment for 30 min. The one-tenth of the produced cDNA was amplified by PCR using Taq DNA polymerase (Invitrogen) and two reporter sequence-specific primers. The PCR products were fluorescently labeled by primer extension with 6-arboxyfluorescein (6-FAM) 5'-labeled reporter sequence-specific primer (2 min at 95 C, 20 s at 68 C and 10 min at 72 C) and these products were digested with 5U of HpaI (New England Biolabs) for 2h at 37 C. The fragments were purified using Qiaquick PCR columns (Qiagen), analyzed on an ABI 3130xL genetic analyzer (Applied Biosystems) with peak positions identified by using a set of X-rhodamine (ROX)-labeled MapMarker1000 molecular weight standards (BioVentures). The raw capillary electrophoresis data was processed using Attagraph software (Attagene).

| Structure (SMILES) | outcome | AC50 |
| --- | --- | --- |
| O=C(F)C(F)(F)C(F)(F)C(F)(F)C(F)F | inactive |  |
| C=CC(=O)OCCN(CC)CC |  | 27.4 µM (active) |
| FC(F)(F)C1(F)C(F)(F)C(F)(F)C(F)(F)C1(F)F | inactive |  |
| C=CC(F)(F)C(F)(F)C(F)(F)C(F)(F)F | inactive |  |
| CCCCCCCCCCCCCCC | inactive |  |
| FC1(F)C=CC(F)(F)C1(F)F | inactive |  |
| CCc1cccc(CC)c1NC(=O)C(=O)O | inactive |  |
| CCC(=O)C=Cc1ccc(OC)cc1 | inactive |  |
| CC=O | inactive |  |
| O=C(C=C(O)C(F)(F)F)C(F)(F)F | inactive |  |
| CN(Cc1cnc2nc(N)nc(N)c2n1)c1ccc(C(=O)N[C@@H](CCC(=O)O)C(=O)O)cc1 | inactive |  |
| Cn1sccc1=O |  | 163 µM (active) |
| CCOC(=O)CN[C@@H](C(=O)N1CC[C@H]1C(=O)NCc1ccc(/C(N)=N/O)cc1)C1CCCCC1 | inactive |  |
| Cc1ccc(S(=O)(=O)O)cc1 | inactive |  |
| CC1CNCC(C)O1 (stereo not given) | inactive |  |
| NNc1nc(-c2ccc([N+](=O)[O-])cc2)cs1 | inactive |  |
| CCCCCCc1ccc(N)cc1 | inactive |  |
| C=CC(=O)OCCC(F)(F)C(F)(F)C(F)(F)C(F)(F)C(F)(F)C(F)(F)C(F)(F)C(F)(F)F | inactive |  |
| O=S(=O)(O)c1ccccc1 | inactive |  |
| CCC(C)c1nccnc1OC (stereo not given) | inactive |  |

| Structure (SMILES) | outcome | AC50 |
| --- | --- | --- |
| Brc1cc(Br)c(Oc2c(Br)cc(Br)c(Br)c2Br)cc1Br | inactive |  |
| CCCCCC(C)OC(=O)COc1ccc(Cl)c2cccnc12 (stereo not given) | inactive |  |
| Oc1c(Cl)cc(Cl)cc1Sc1cc(Cl)cc(Cl)c1O | inactive |  |
| O=C(Nc1ccc(Cl)c(Cl)c1)c1cc(Cl)cc(Cl)c1O | inactive |  |
| FC(F)=C(F)C(F)(F)C(F)(F)C(F)(F)C(F)F | inactive |  |
| CC(C)(C)c1ccc(CCC=O)cc1 | inactive |  |
| O=C(O)CCC(F)(F)C(F)(F)C(F)(F)C(F)(F)C(F)(F)C(F)(F)F | inactive |  |
| CC(=O)Nc1ccc(S(N)(=O)=O)cc1 | inactive |  |
| CC1CCC(CO)CC1 (stereo not given) | inactive |  |
| CCCCCCCCCCCCCCCCCC[N+](C)(C)Cc1ccccc1 | inactive |  |
| NCc1cccc(CN)c1 | inactive |  |
| Cc1ccc(N=Nc2c(O)ccc3ccccc23)c(C)c1 | inactive |  |
| O=C(NCc1ncc(C(F)(F)F)cc1Cl)c1c(Cl)cccc1Cl | inactive |  |
| Cc1cccc2c1ccc1ccccc12 | inactive |  |
| O=C(O)C(F)(F)OC(F)(F)C(F)(F)OC(F)(F)C(F)(F)OC(F)(F)C(F)(F)C(F)(F)C(F)(F)F | inactive | 80.8 µM (active) |
| c1cc[nH]c1 | inactive |  |
| N=C(N)c1ccc(OCCCCCOc2ccc(C(=N)N)cc2)cc1 | inactive |  |
| C=CC(=O)OCCC(F)(F)C(F)(F)C(F)(F)C(F)(F)C(F)(F)C(F)(F)F | inactive |  |
| O=S(=O)(c1ccc(OCc2ccccc2)cc1)c1ccccc1O |  | 33.4 µM (active) |

Source: PubChem BioAssay (EPA / NIEHS)
